The record followed here is PubChem BioAssay (Tox21).

Records with an inconclusive call do not appear. Values without a mark were called inactive. Calls of active or inactive are those of the source. The call rests on the fitted dose curve; in most records, active means well fitted curve in the direction sought with a large enough effect in the repeat runs; inconclusive means weak or mixed curves; inactive means no such curve, though single readings can be large; an effect the other way counts as inactive or inconclusive. Non-standard residues stand in square brackets, D forms with d. Residues, ends and D or L forms follow the SMILES beside them. pGlu = O=C1CC[C@@H](C(=O)O)N1; Thz = O=C(O)[C@@H]1CSCN1
On the % scale 0 is the no-effect control and ±100 the full control effect; potency means the concentration at half of the fitted maximal effect.

Sequence of Androgen receptor (Homo sapiens) (P10275 whole entry, looked up): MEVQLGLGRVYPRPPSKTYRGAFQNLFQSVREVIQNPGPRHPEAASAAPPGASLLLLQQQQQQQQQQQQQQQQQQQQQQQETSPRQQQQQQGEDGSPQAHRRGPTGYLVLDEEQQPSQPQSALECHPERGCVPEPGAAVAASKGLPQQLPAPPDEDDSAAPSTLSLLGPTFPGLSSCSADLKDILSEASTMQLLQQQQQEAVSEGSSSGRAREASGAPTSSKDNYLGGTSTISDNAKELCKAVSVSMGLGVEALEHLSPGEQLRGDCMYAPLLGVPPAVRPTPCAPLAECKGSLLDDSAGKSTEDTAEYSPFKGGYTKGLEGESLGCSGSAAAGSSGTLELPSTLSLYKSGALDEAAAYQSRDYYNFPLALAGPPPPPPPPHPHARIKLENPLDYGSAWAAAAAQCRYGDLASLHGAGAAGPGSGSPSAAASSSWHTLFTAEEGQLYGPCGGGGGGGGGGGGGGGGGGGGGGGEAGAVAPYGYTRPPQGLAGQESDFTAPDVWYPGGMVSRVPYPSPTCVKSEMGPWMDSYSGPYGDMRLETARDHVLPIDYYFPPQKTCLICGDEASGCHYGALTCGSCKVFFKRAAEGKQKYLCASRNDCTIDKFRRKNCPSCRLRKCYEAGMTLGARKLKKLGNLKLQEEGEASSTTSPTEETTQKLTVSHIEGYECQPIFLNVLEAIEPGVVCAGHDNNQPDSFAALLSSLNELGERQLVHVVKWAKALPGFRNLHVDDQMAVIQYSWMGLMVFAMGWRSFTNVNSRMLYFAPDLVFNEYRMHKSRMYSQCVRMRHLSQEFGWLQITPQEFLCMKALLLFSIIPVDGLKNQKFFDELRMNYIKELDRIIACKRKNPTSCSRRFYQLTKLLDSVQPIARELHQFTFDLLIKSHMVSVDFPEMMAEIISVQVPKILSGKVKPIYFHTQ

System in the first assay: not listed separately
The assay is described as follows: qHTS assay to identify small molecule antagonists of the androgen receptor (AR) signaling pathway using the MDA cell line - cell viability counter screen (AID 743041; further: nearly all actives have a fitted effect of over 45% in size). The settings on record: MDA-kb2 viability, CellTiter-Fluor, 16 h, cells co-treated with R1881 androgen agonist; series mostly up to 70.3 µM; viability change, negative = cytotoxic: at the top concentration. Summed up: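 Same-well cytotoxicity was assessed by CellTiter-Fluor in MDA-kb2 AR-luc cells after 16 h of compound treatment under R1881 agonism.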
In general terms: Quantitative high-throughput screening tests each substance at several concentrations.
For `CCN(CC)c1ccc(C(=C2C=CC(=[N+](CC)CC)C=C2)c2ccccc2)cc1`, the Potency is 2.66 µM (active).

Take `C=CC1=C(C)C2=CC3=NC(=C(CC(=O)[O-])C4=NC(=C(C)C4=C([O-])[O-])C=c4[n-]c(c(C)c4CC)=CC1=N2)C(CCC(=O)[O-])C3C.[Cu+2].[Na+].[Na+].[Na+]` (centres undefined): the Potency was 22.1 µM (active).

For the compound `COc1ccc(CCNC[C@H](O)c2ccc(O)cc2)cc1OC`, the “viability change, negative = cytotoxic” value is -6.56%.

Turning to `Cc1cc(C(=O)NNCc2ccccc2)no1`, the “viability change, negative = cytotoxic” value is 1.74% [at 32.5 µM].

For the compound `NC[C@@H]1O[C@H](O[C@H]2[C@@H](O)[C@H](O[C@@H]3[C@@H](O)[C@H](N)C[C@H](N)[C@H]3O[C@H]3O[C@H](CN)[C@@H](O)[C@H](O)[C@H]3N)O[C@@H]2CO)[C@H](N)[C@@H](O)[C@@H]1O`, the “viability change, negative = cytotoxic” value is 5.04%.

Another assay has as its target Androgen receptor (Homo sapiens) (UniProt P10275). The assay is described as follows: qHTS assay to identify small molecule antagonists of the androgen receptor (AR) signaling pathway using the MDA cell line (AID 743042; further: nearly all actives have a fitted effect of over 55% in size). The settings on record: MDA-kb2 AR-luc, MMTV luciferase, R1881 antagonist, 16 h; series mostly up to 70.3 µM; activity change, negative = inhibition: at the top concentration. Summed up: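 MDA-kb2 breast carcinoma cells carrying MMTV-luciferase (AR/GR responsive) were co-treated with compounds and the agonist R1881 for 16 h at 37C. Inhibition read as ONE-Glo luminescence; CellTiter-Fluor fluorescence measured in parallel for cytotoxicity.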
For `CN(C)c1ccc(C(=C2C=CC(=[N+](C)C)C=C2)c2c(O)c(S(=O)(=O)[O-])cc3cc(S(=O)(=O)O)ccc23)cc1`, the Potency was 11.9 µM (active).

For the compound `O=C(O)c1cccc(/C=C2/C[C@@H]3[C@@H](/C=C/[C@@H](O)C4CCCCC4)[C@H](O)C[C@@H]3O2)c1`, the “activity change, negative = inhibition” value was 1.07%.

With `CN(C)CCCN1c2ccccc2C(C)(C)c2ccccc21`, the “activity change, negative = inhibition” value was -11.5%.

On to `Cc1cc2nc3c(=O)[nH]c(=O)nc-3n(C[C@H](O)[C@H](O)[C@H](O)COP(=O)(O)OP(=O)(O)OC[C@H]3O[C@@H](n4cnc5c(N)ncnc54)[C@H](O)[C@@H]3O)c2cc1C`, for which the “activity change, negative = inhibition” value was 56.8%.

Turning to `C[N@+]12CCCC[C@@H]1CCC(=C(c1cccs1)c1cccs1)C2`, the Potency is 18.8 µM (active).

On to `O=C1CC[C@@H](C(=O)N2CSC[C@H]2C(=O)O)N1` ([pGlu]-[Thz]-OH), for which the “activity change, negative = inhibition” value was 17.7%.

Regarding `OCCN1CCN(CC/C=C2/c3ccccc3Sc3ccc(Cl)cc32)CC1`, the “activity change, negative = inhibition” value was -9.19% [at 32.5 µM].

As to `CCC(Cc1c(I)cc(I)c(O)c1I)C(=O)O` (centres undefined), the “activity change, negative = inhibition” value is 2.72%.

On to `CN=C1C=CC(=C(c2ccc(N(C)C)cc2)c2ccc(N(C)C)cc2)C=C1`, for which the Potency was 3.76 µM (active).

With `CC(=O)O[C@H]1C(=O)[C@@]2(C)[C@H]([C@H](OC(=O)c3ccccc3)[C@]3(O)C[C@H](OC(=O)[C@H](O)[C@@H](NC(=O)c4ccccc4)c4ccccc4)C(C)=C1C3(C)C)[C@]1(OC(C)=O)CO[C@@H]1C[C@@H]2O`, the “activity change, negative = inhibition” value was -10.1%.

Regarding `CCOC(=O)COc1ccc2c(C)c(CCN(CC)CC)c(=O)oc2c1`, the “activity change, negative = inhibition” value is 15.2%.

With `CCCCCCCCCCCCCC[n+]1ccc(C)cc1`, the Potency is 5.96 µM (active).

Regarding `[O]=[Bi][O][Bi]=[O]`, the “activity change, negative = inhibition” value was 0.912%.

Consider `CCN(CC)c1ccc(C(=C2C=CC(=[N+](CC)CC)C=C2)c2ccccc2)cc1`, for which the Potency was 0.473 µM (active).
